# In ChEMBL document CHEMBL4513146, “CO-ADD screening of Karazin Kharkiv National University (Ukraine) compounds”:
# Potency and affinity values are given separately.
# Tests used:
# Klebsiella pneumoniae = settings: Concentration 32 ug.mL-1;; ASSAY_TEST Inhibition of Bacterial Growth; detection method Absorption (OD600); MEDIA CAMHB; plate type 384well; NBS; CORNING #3640; time 18 hr
# Candida albicans = settings: Concentration 32 ug.mL-1; ASSAY_TEST Inhibition of Fungal Growth; detection method Absorption (OD530)
# Cryptococcus neoformans = settings: Concentration 32 ug.mL-1; ASSAY_TEST Inhibition of Fungal Growth; detection method Resazurin; Absorption (OD600-OD570); plate type 384well; NBS; CORNING #3640
SMILES,Inhibition (Klebsiella pneumoniae) [%],Inhibition (Candida albicans) [%],Inhibition (Cryptococcus neoformans) [%]
COc1ccc(NC(=O)Cn2nc3c4cc(-c5ccc(C)cc5)nn4ccn3c2=O)cc1Cl,-5.12,9.96,-15.26
CCCn1c(=O)c2sccc2n2c(=O)n(CC(=O)c3cc(C)ccc3C)nc12,9.58,6.28,-24.9
Cc1ccc(NC(=O)Cn2nc3ccc(SCc4ccc(Cl)cc4)nn3c2=O)cc1,-9.13,7.44,-7.75
N#Cc1ccccc1NC(=O)Cn1nc2c(Oc3ccccc3)nccn2c1=O,2.81,-0.12,-5.65
Cc1cccc(CN(c2ccccc2)S(=O)(=O)c2cccn3c(C)nnc23)c1,4.77,-0.3,-6.4
CCc1ccc(N(Cc2ccc(Cl)cc2)S(=O)(=O)c2cccn3c(C)nnc23)cc1,-1.79,3.63,-5.55
CCc1cccc(NC(=O)Cn2c(=O)c3nnc(C(C)C)n3c3ccccc32)c1,9.33,1.02,-21.01
Cc1cc(C)c(NC(=O)CSc2nnc3c4cc(-c5ccccc5)nn4ccn23)c(C)c1,10.34,10.47,-13.87
Cc1ccc(-n2ccn3c(SCC(=O)c4c[nH]c5ccccc45)nnc3c2=O)cc1C,9.4,3.27,-5.1
Cc1cccc(C)c1NC(=O)Cn1nc2c(Sc3cccc(F)c3)nccn2c1=O,4.53,-1.35,-4.17
O=C(Cn1nc2c3c4c(sc3ncn2c1=O)CCCC4)NCCc1ccc(Cl)cc1,9.47,7.92,-14.7
O=C(CCc1nnc2c3cc(-c4ccccc4)nn3ccn12)N1CCN(C(=O)c2ccco2)CC1,11.67,2.11,-4.62
CCOc1ccc(NC(=O)Cn2nc3c(Sc4ccc(C)cc4C)nccn3c2=O)cc1,3.27,6.36,-11.66
COc1ccccc1-n1ccn2c(SCc3cc(C)ccc3C)nnc2c1=O,16.48,0.1,-7.82
CCCNC(=O)Cn1nc2cc(C)nc(Nc3cc(C)cc(C)c3)n2c1=O,18.12,5.03,-9.02
Cc1ccc(Sc2nccn3c(=O)n(CC(=O)Nc4ccc(Br)cc4C)nc23)c(C)c1,-0.35,-0.15,-17.66

SMILES,Inhibition (Klebsiella pneumoniae) [%],Inhibition (Candida albicans) [%],Inhibition (Cryptococcus neoformans) [%]
Cc1ccc(NC(=O)Cn2nc3c(Sc4ccccc4)nccn3c2=O)c(C)c1,7.2,3.33,-10.8
COc1ccc(-c2cc3c4nnc(SCC(=O)Nc5ccc(OC)c(Cl)c5)n4ccn3n2)cc1,6.25,2.5,-21.63
COc1ccc(C(=O)CSc2nnc3c(=O)n(-c4cccc(OC)c4)ccn23)cc1,12.72,5.69,-12.42
O=c1c2nn(Cc3cccc([N+](=O)[O-])c3)c(=O)n2ccn1-c1ccccc1,9.21,0.04,-10.2
CCOC(=O)c1cccc(NC(=O)CSc2nnc3ccc(C(=O)Nc4cccc(F)c4)cn23)c1,3.6,0.96,-5.2
CCc1ccccc1NC(=O)Cn1nc2c(Sc3ccccc3CC)nccn2c1=O,12.45,3.69,-11.06
CCCCc1ccc(NC(=O)Cn2nc3c(N4CCN(c5ccccc5C)CC4)nccn3c2=O)cc1,-4.55,48.6,-6.75
CC(C)CCNC(=O)Cn1nc2n(CC(C)C)c(=O)c3sccc3n2c1=O,9.99,-0.63,-16.87
Cc1ccc(CSc2nnc3c(=O)n(-c4ccc(Br)cc4)ccn23)cc1,11.07,8.75,-7.86
CCCCc1ccc(NC(=O)Cn2nc3c(SC4CCCCC4)nccn3c2=O)cc1,1.99,20.8,-5.76
Cc1cc(C)c(NC(=O)Cn2nc3c(N4CCCC(C)C4)nccn3c2=O)c(C)c1 (stereo not drawn),-3.43,-1.23,-2.74
COC(=O)c1ccc(NC(=O)Cn2nc3ccc(S(=O)(=O)c4ccccc4)nn3c2=O)cc1,3.88,1.43,-5.62
Cc1cc(NC(=O)Cn2nc3ccc(SC(C)(C)C)nn3c2=O)ccc1Br,5.26,32.86,-21.27
COc1ccccc1NC(=O)Cn1nc2c(Oc3ccc(Cl)cc3)nccn2c1=O,6.51,22.33,-8.59
Cc1nnc2c(=O)n(CC(=O)Nc3cccc(F)c3)c3ccccc3n12,11.8,1.2,-2.05
